Mtb betalactam: beta-lactam sensitization of Mtb H37Rv, H37Rv | M. tuberculosis H37Rv growth with meropenem, percent inhibition | inhibition, % at 25 µM | hit rate 0.27% among 330,000 | AID 434955, 2010; call rule not given here;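 further: growth measured after seven days incubation then overnight dye step; 0% = bacteria only wells and 100% = bacteria with antibiotic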
GDH-TPI inh: GDH-TPI coupling enzyme inhibitors, primary screen, artefact control for M. tuberculosis FBA inhibitor project, biochemical, absorbance, full deck. GDH-TPI coupled enzyme counterscreen, NADH absorbance. inhibition, % at 4.8 µM. hit rate 1.2% among 360,000; in the data active means inhibition above about 30%;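 further: 0% = DMSO wells and 100% = wells lacking the enzyme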
VHR inh abs: VHR1 phosphatase inhibitors, primary screen, biochemical, absorbance, uHTS | Dual specificity protein phosphatase 3 (Homo sapiens), P51452 | recombinant VHR phosphatase, pNPP absorbance | inhibition, % at 13.3 µM | hit rate 0.52% among 290,000 | AID 1654, 2009; in the data active means inhibition above about 50%
Target sequence (P51452 whole entry, looked up): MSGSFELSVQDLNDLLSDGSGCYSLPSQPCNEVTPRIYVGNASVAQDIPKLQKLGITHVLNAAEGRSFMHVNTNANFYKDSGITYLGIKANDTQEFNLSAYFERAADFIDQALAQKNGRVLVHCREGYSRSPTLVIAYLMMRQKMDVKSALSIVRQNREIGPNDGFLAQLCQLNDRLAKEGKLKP
FBA Mtb inh: Mtb FBA enzyme inhibitors, primary screen, biochemical, fluorescence, strain H37Rv; purified M. tuberculosis FBA, fluorescence read-out; inhibition, % at 1 µM; hit rate 2.3% among 360,000; Fructose-bisphosphate aldolase (Mycobacterium tuberculosis (strain ATCC 25618 / H37Rv)), …; in the data active means inhibition above about 27%;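 further: 0% = vehicle and 100% = reference inhibitor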
Target sequence (P9WQA3 whole entry, looked up): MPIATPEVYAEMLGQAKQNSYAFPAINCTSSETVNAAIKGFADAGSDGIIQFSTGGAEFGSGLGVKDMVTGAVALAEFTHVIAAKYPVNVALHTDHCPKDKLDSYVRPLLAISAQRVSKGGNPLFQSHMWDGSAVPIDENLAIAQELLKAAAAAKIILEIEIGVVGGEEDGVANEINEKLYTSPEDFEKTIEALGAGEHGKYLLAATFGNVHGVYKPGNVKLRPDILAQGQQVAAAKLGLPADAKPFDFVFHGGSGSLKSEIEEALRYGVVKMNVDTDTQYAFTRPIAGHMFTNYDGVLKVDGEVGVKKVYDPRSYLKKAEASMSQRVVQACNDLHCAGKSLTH
Mtb hypoxia inh: PubChem AID 1159583; fluorescence inhibition, % (no concentration beside the values); hit rate 0.1% among 300,000; M. tuberculosis hypoxia-regulated fluorescent reporter, fluorescence; in the data active means fluorescence inhibition mostly above about 23%, no sharp cut-off; inactive means mostly below about 17%
An asterisk follows results filed as active; ? = inconclusive; / = no result shown; + = active, no number. In the library only some 3.6% were active in any assay of this set; here they are far more common.

SMILES	Mtb betalactam	GDH-TPI inh	VHR inh abs	FBA Mtb inh	Mtb hypoxia inh
NS(=O)(=O)c1ccc(NC(=O)COC(=O)/C(=C/c2cccs2)c2cccs2)cc1	2.8	42.0*	1.1	-2.8	-2.6
C(=NN=C(NN=Cc1cccs1)NN=Cc1cccs1)c1cccs1	/	43.6*	/	1.7	14.5
Cc1cccc(NC(=O)CCNC(=O)c2ccco2)c1	-12.2	5.7	50.8*	1.8	3.8
CCSc1nnc(NC(=O)CN2C(=O)C3CC=CCC3C2=O)s1 (configuration not stated)	26.3	10.1	9.3	0.6	-5.3
CC(C#Cc1c(C(C)Oc2ccccc2)nnn1Cc1ccccc1)Oc1ccccc1 (configuration not stated)	/	/	/	/	18.5
CC(C)Nc1nc(NC(C)C)nc(Oc2ccc(C=NO)cc2)n1	/	/	/	/	-3.3
COc1ccc(C=NNC(=O)c2ccoc2C)cc1O	/	/	/	/	1.3
COc1ccc(/C=C2\SC(=O)N(CC(=O)NC3CCS(=O)(=O)C3)C2=O)cc1 (configuration not stated)	-1.2	38.9*	5.7	5.3	5.3
Nc1ccc2oc(-c3ccc4nc[nH]c4c3)nc2c1	-4.5	31.0*	-0.2	5.8	12.3
Cc1onc(-c2ccccc2)c1C(=O)NNC(=S)NC(=O)/C=C/c1cccs1	5.4	63.0*	2.6	-0.2	/
O=c1ccc2cc(OC3OC(CO)C(O)C(O)C3O)c(O)cc2o1 (configuration not stated)	/	/	/	/	-6.2
O=C(O)COc1ccc(C=Nn2c(COc3ccccc3)nc3ccccc3c2=O)cc1	/	/	/	/	8.6
Cc1nn(CC(=O)Nc2ccc3c(c2)nc(CCN2CCCCC2)n3C)c(=O)c2ccccc12	2.3	-3.7	12.9	10.0	10.6
CC(=O)Nc1cccc2cc(O)ccc12	/	10.6	/	-1.1	11.0
COC(=O)CC1c2cc(F)ccc2S(=O)(=O)N1c1ccccc1 (configuration not stated)	/	/	/	/	9.1
O=C(NN=Cc1ccc(N(CCCl)CCCl)cc1Cl)c1cccnc1	/	72.0*	/	8.2	/
S=c1[nH]c(-c2ccccc2)cn1N=Cc1ccc(Br)cc1	/	/	/	/	23.5
O=C1NC(=O)C(Nc2cccc3ccccc23)S1 (configuration not stated)	-10.1	36.2*	35.8	6.6	21.9
CCc1nn(CCCC(=O)N2CCC(C)CC2)c(=O)c2cc3occc3n12	-1.9	4.3	-1.9	0.7	5.0
COc1cc(-c2cc(C(=O)Nc3ccc(N4CCOCC4)cc3)c3ccccc3n2)cc(OC)c1OC	-3.7	42.5*	1.7	-1.6	-6.9
Cn1c(-c2ccccc2)c(/C=N/NC(=O)c2ccc(O)cc2)c2ccccc21	-5.7	52.0*	27.1	2.7	/
CN(C(=NS(=O)(=O)c1ccccc1)c1ccccc1)S(=O)(=O)c1ccccc1	/	/	/	/	4.0
CC(=NNS(=O)(=O)c1ccc(Br)cc1)c1ccc(C)o1	/	/	/	/	0.9
COc1ccc(/C=C/c2nnc(NC(=O)C(C)(C)C)s2)cc1	57.7	52.4*	-5.1	9.2	7.6
O=C(CCS(=O)(=O)c1ccccc1)Nc1nc(-c2ccc(F)cc2)cs1	4.0	33.8*	-12.6	6.4	4.6
SMILES	Mtb betalactam	GDH-TPI inh	VHR inh abs	FBA Mtb inh	Mtb hypoxia inh
Cc1ccc(N/N=C/c2ccncc2)cc1	94.7	3.2	57.3*	-3.8	/
CCNc1nc(C)c2cc(Br)c(=O)n(CC)c2n1	-4.8	39.9*	10.5	155.8*	2.7
Cc1cccc(C2NC(=O)c3ccccc3N2)c1 (configuration not stated)	/	6.0	/	26.4	/
Cc1cc2nc(-c3ccc(SCC(=O)Nc4ccc(S(=O)(=O)N5CCCC5)cc4)nc3)[nH]c2cc1C	0.1	38.3*	29.9	21.1	4.4
COc1cc(-c2cc(-c3ccc(N)cc3)[nH]c(=O)c2C#N)cc(OC)c1OC	6.6	22.8	4.1	2.8	-1.7
O=C(Cc1nnc(NC(=O)Nc2ccccc2)s1)NCc1ccccc1	3.5	-0.8	57.9*	-1.9	/
N#Cc1ccc(Sc2nc3ccccc3[nH]2)cc1C#N	-2.9	-1.8	8.4	-0.6	-2.4
COc1ccc(N2CCN(C(=O)c3ccc(S(=O)(=O)N4CCOCC4)cc3)CC2)cc1	-5.2	2.5	51.2*	6.3	-0.4
COc1ccc(Nc2oc(-c3ccc(F)cc3)nc2C#N)cc1	-3.5	6.1	-11.0	1.7	4.7
CCCN(CCC)CCNC(=O)CCC(=O)Nc1ccc2nc(N3CCN(C)CC3)cc(C)c2c1	3.4	15.6	36.0	+	-3.7
CCCn1c(-c2cccs2)nc2nc3ccccc3nc21	-18.4	30.6*	32.1	+	22.2
COc1ccc(N2CCN(C(=O)COC(=O)c3cccc(OC)c3O)CC2)cc1	1.8	9.5	/	-2.5	3.5
Cc1noc(C)c1C(=O)Nc1cccc2ncccc12	-0.5	-8.1	53.3*	-5.9	0.0
Cn1c(C(=O)N[C@@H](Cc2ccccc2)C(=O)O)cc2cc(F)ccc21	-4.8	-9.5	-18.8	8.4	-6.0
N#CC(=Cc1cn(CC(=O)O)c2ccccc12)C(=O)NCc1ccccc1	/	/	/	/	1.6
Cc1nn(C)c(C)c1-c1c(C#N)c(N)nc2c1CCCCCC2	17.3	16.4	20.9	46.5*	/
CC(=O)NN=C(C)c1ccc(NC(=O)c2csc(C)c2C)cc1	/	/	/	/	-7.8
CC(=O)C1=C(C)N(CC2CC2)C(=O)NC1c1cccs1 (configuration not stated)	/	/	/	/	2.8
CSc1nc2nc(C(F)(F)F)cc(-c3ccccc3)n2n1	-5.9	24.3	19.6	33.8*	/
COc1cc(/C=C2\SC(N)=NC2=O)ccc1OCC(=O)Nc1ccccc1C	27.0	23.8	/	0.4	56.8*
CCN1CC2C3C(=O)N(Cc4ccccc4)C(=O)C3[C@](C)(C1=O)N2C(=O)c1ccc(Br)cc1 (some centres not stated)	/	/	/	/	4.8
N#Cc1c(N)n(CCNC(=O)c2cccs2)c2nc3ccccc3nc12	-16.7	8.8	22.1	+	14.0
CCc1cc(=O)oc2cc(C)cc(OC(C)C(=O)NC(Cc3c[nH]c4ccc(O)cc34)C(=O)O)c12 (configuration not stated)	-8.8	12.8	24.7	9.3	/
Cc1ccc(Nc2nc(N3CCOCC3)nc(N3CCOCC3)n2)cc1	5.9	6.6	50.8*	-2.9	10.9
CNc1cncc(-c2cccc(C(=O)NCCN(C)C)c2)n1	/	14.6	/	121.4*	/
SMILES	Mtb betalactam	GDH-TPI inh	VHR inh abs	FBA Mtb inh	Mtb hypoxia inh
O=C(/C=C\Nc1ccccn1)c1ccc(Cl)cc1	6.0	31.5*	3.3	1.1	11.4
CCOc1cc(C=NNC(=O)CCc2n[nH]c(=O)[nH]c2=O)ccc1O	/	/	/	/	-1.8
O=C(N/N=C/c1ccc[nH]1)c1ccccc1OCc1ccccc1Cl	4.2	4.9	57.4*	-5.5	/
CC(C)C(=O)Nc1ccc(C(=O)NNC(=S)NC(=O)c2ccccc2[N+](=O)[O-])cc1	-3.0	9.2	34.8	-0.4	6.4
CC(=O)Nc1ccc(S(=O)(=O)C(C#N)c2nc3ccccc3nc2NCCCO)cc1 (configuration not stated)	-4.2	23.7	2.6	+	12.0
C=CCCCCc1nc2ccccc2c(=O)n1N	5.6	-6.9	13.5	3.5	0.9
CC(=O)c1ccc(N2CCN(C(=O)C3(S(=O)(=O)c4ccc(Cl)cc4)CC3)CC2)cc1	21.2	34.0*	20.0	2.9	2.5
COc1cccc(Nc2ncc(C(=O)O)c3ccccc23)c1	3.8	36.1*	-2.4	-4.2	/
O=C(NN=Cc1cc(Cl)cc([N+](=O)[O-])c1O)c1ccc2c(c1)OCO2	/	/	/	/	7.1

Screening data deposited in PubChem BioAssay by several laboratories.
